# Screening data: PubChem BioAssay, Broad Institute
# INS-1E GSIS act – primary screen for activators of insulin secretion dependent on glucose, INS-1E cells, GLuc reporter luminescence | INS-1E GLuc reporter insulin secretion, 2-3 h | hit rate 0.61% among 370,000 | activation, % at 16.6 µM;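 active means lowest replicate activation of at least 40%, so every replicate reaches that level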;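 further: 0% = median of neutral control wells and 100% = median of IBMX positive control wells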
# AF4-AF9 inh – blocks AF4 peptide binding to human AF9; AID 651704; P42568; AlphaScreen, biotin-AF4 peptide binding to FLAG-AF9; inhibition, % at 10 µM; hit rate 0.47% among 350,000;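 active means every replicate reaching a set inhibition limit, whatever the replicate mean, cut at about 25% in these data; inconclusive means mean inhibition reaches that limit but some replicates miss it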;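 further: 0% = plate neutral control median and 100% = total signal loss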
# PGC1a acetyl inh – PGC1a acetylation modulation, inhibitor mode; hit rate 0.17% among 350,000; U2OS PGC1a acetylation, AlphaScreen anti-acetyl-lysine; with virally co-expressed GCN5 acetyltransferase; AID 651687; inhibition, % at 15.6 µM;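 active means every replicate shows inhibition of at least 40%; inconclusive means mean inhibition at least 40% but some replicate below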;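 further: 0% = neutral control wells and 100% = positive control wells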
# HIV Env fusion – HIV envelope-mediated fusion inhibition | HeLa-JRFL Env/CEM21 cell fusion, luciferase | inhibition, % at 12.3 µM | hit rate 1.1% among 360,000 | AID 651610;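 active means mean replicate inhibition score of at least 50 and every replicate individually at or above 50; inconclusive means only one of the two criteria met; inactive means mean below 50 and not all replicates reaching 50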;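 further: 0% = plate neutral controls and 100% = maraviroc near 300 nM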
# NSD2 inh – blocks human histone methyltransferase NSD2 | O96028 | NSD2 peptide methylation, AlphaScreen, 120 min | inhibition, % at 12.5 µM | hit rate 0.54% among 310,000 | AID 743445; in the data active means inhibition above about 50%
# Target sequence (O96028 whole entry, looked up): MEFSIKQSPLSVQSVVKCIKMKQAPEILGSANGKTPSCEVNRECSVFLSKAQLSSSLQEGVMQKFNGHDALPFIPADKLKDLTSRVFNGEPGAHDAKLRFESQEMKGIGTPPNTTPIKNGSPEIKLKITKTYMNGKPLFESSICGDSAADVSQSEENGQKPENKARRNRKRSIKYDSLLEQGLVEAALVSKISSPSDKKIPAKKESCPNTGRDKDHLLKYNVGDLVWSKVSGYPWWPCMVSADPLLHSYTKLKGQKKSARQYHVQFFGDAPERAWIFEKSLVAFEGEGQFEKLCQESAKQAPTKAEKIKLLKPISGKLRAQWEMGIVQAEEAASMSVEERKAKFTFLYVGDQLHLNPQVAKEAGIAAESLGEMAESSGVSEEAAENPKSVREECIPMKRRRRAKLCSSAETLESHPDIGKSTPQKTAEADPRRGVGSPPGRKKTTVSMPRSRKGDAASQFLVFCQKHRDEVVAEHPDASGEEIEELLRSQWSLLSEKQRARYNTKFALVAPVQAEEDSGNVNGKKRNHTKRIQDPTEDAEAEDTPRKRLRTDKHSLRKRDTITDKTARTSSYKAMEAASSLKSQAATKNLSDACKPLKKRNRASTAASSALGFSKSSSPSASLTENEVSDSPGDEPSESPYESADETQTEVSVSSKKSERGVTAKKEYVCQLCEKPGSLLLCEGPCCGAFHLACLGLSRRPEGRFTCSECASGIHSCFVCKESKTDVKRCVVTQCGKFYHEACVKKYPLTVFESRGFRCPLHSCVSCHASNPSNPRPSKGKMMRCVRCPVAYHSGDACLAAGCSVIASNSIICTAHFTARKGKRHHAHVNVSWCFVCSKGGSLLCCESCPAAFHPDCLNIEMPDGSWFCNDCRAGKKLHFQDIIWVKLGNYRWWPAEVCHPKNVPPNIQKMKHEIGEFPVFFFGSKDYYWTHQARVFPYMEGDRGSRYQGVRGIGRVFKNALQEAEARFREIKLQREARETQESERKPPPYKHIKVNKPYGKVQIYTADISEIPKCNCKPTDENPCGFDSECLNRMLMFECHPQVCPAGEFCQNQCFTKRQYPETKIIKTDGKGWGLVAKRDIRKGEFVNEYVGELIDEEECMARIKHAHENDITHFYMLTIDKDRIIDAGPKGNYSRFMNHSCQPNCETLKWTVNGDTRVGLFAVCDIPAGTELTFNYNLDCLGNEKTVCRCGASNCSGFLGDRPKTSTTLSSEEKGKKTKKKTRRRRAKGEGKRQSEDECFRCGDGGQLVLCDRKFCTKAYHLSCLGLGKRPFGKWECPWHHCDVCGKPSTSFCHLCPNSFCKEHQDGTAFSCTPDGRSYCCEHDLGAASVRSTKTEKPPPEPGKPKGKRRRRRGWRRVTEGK
# Active calls of the source: *; ? = inconclusive; nt = no result given; [ ] = remark or other dose. An excerpt weighted towards active compounds, which were near 2.1% of everything screened.
SMILES,INS-1E GSIS act,AF4-AF9 inh,PGC1a acetyl inh,HIV Env fusion,NSD2 inh
O=S(=O)(Nc1ccc(-c2ccc(NS(=O)(=O)c3ccccc3)cc2)cc1)c1ccccc1,-16,6,-20,-3,-1
CCOC(=O)Cn1c(=O)n(Cc2ccccc2)c(=O)c2cccnc21,179*,0,4,-12,-4
CCNC(=O)C[C@@H]1CC[C@@H]2[C@H](COc3ccc(NC(=O)Nc4ccc(F)cc4)cc3C(=O)N2C)O1,-3,-1,2,3[16.7 µM],nt
O=C(C[C@H]1C[C@@H]2c3cc(NC(=O)NC4CCCCC4)ccc3O[C@@H]2[C@H](CO)O1)NCC1CC1,-5,-1,8,-9[16.7 µM],nt
O=C1c2cccc(OCc3ccc(F)cc3)c2CCN1Cc1ccccc1,-26,nt,22,77*,4
O=c1cc(CSc2nnc(COc3ccc(Cl)cc3)o2)c2ccccc2[nH]1,nt,nt,4,-14,nt
COC(=O)CCCCC1SCC2NC(=O)NC21O (stereo not given),7,54*,8,nt,nt
CC(=O)N(c1cccc(C)c1)S(=O)(=O)c1ccc(Cl)cc1,-5,-1,53*,-15,nt
CCCCOC(=O)n1c(=O)oc2cc(S(=O)(=O)N3CCCCC3)ccc21,-32,nt,-2,56*,-2
COc1cc2c(cc1OC)-c1cc(N3CCCCCC3)nc(=O)n1CC2,nt,nt,-33,nt,-1
CC(=O)c1ccc(OCC(C)C)c(CC(C(N)=O)C(N)=O)c1,15,-20,nt,nt,1
Cc1ccc(S(=O)(=O)N2CC3(O)CN(C(=O)OC(C)C)N(C(=O)OC(C)C)CC3(OC(=O)NCC3CCCCC3)C2)cc1 (stereo not given),-20,-2,19,73*,nt
COCC(=O)N[C@H]1C=C[C@@H](CC(=O)N2CCCCC2)O[C@H]1CO,5,nt,-11,1[16.7 µM],nt
C/C(=N\N)c1c(-c2ccccc2)c2cc(C)ccc2[nH]c1=O,nt,-1,8,5,2
O=C(N/N=C/c1ccc(Br)s1)c1ccncc1,13,-1,nt,-2,-3
C=CCn1c(O)c(N=NC(=O)CNC(=O)c2ccco2)c2ccccc21,42*,-1,nt,-9,1
CCS(=O)(=O)Nc1ccc2c(c1)C(=O)N(C)C[C@@H](OC)[C@H](C)CN(C(=O)C1CCC1)[C@@H](C)CO2,-3,3,13,-1[16.7 µM],nt
CC1CN(Cc2cc(=O)oc3cc(O)ccc23)CC(C)O1 (stereo not given),38,-8,8,-3,3
CC1=CC(=O)c2ccccc2C1=O,nt,2,-2,-14,nt
C[C@@H]1CN([C@@H](C)CO)C(=O)c2cc(NC(=O)Cc3cn(C)c4ccccc34)ccc2O[C@H]1CN(C)C(=O)Nc1ccc(C(F)(F)F)cc1,-1,-1,7,-14[16.7 µM],nt
COc1ccc(CN(C)C[C@H]2OCCCC[C@@H](C)Oc3ccc(NC(=O)Nc4ccc(C(F)(F)F)cc4)cc3C(=O)N([C@H](C)CO)C[C@H]2C)cc1,-9,9,21,6[16.7 µM],nt
Oc1ccc(C[C@H]2CNC(=S)N2CC2CCCN2C[C@H](Cc2ccc(O)cc2)N2C[C@H](Cc3ccc(O)cc3)N(CC3CCCCC3)C2=S)cc1 (stereo not given in full),-37,1,-8,91*,nt
Cc1cccc(CN2CCN(CC(=O)NCCCN3CCN(c4ccc(F)cc4)CC3)C2=O)c1,nt,nt,8,59*,5
CCOC1=C2[C@@H](CN(S(=O)(=O)c3ccccc3C)[C@H]2c2ccc(Cl)cc2)[C@H]2C(=O)N(c3ccccc3)C(=O)[C@H]2C1,12,0,-8,21,nt
COc1ccc(CCNC(=O)COC(=O)c2cccn2C)cc1,19,3,21,78*,-2
SMILES,INS-1E GSIS act,AF4-AF9 inh,PGC1a acetyl inh,HIV Env fusion,NSD2 inh
C[C@H](C(=O)N(C)C[C@@H]1OCc2ccccc2-c2ccccc2C(=O)N([C@H](C)CO)C[C@@H]1C)c1ccccc1,-17,nt,2,57*[16.7 µM],nt
C#CCOCCOCCOCCNc1nc(N2CCN(C(=O)[C@H](CCCCN)n3cc(CN)nn3)CC2)nc(N2CCN(C(=O)[C@H](CCCCN)n3cc([C@@H](N)CC(N)=O)nn3)CC2)n1,-1,40*,nt,-6,nt
C/C(=N\NC(=O)c1c[nH]c2ccccc12)c1ccccn1,18,2,7,-20,-20
CS(=O)(=O)N1CCN(c2ccccc2NC(=O)C(c2ccccc2)c2ccccc2)CC1,nt,nt,-10,71*,2
CCOc1ccc(CCNC(=O)COc2cccc(-n3cnnn3)c2)cc1OCC,44*,-5,-12,1,0
C[C@@H]1CN([C@@H](C)CO)C(=O)Cc2cc(NC(=O)Nc3ccc4c(c3)OCO4)ccc2O[C@H]1CN(C)Cc1ccc(Cl)c(Cl)c1,-9,3,2,57*[16.7 µM],nt
C[C@H](NC(=O)C[C@H]1C[C@@H]2c3cc(N(C)C)ccc3O[C@@H]2[C@H](CO)O1)c1ccccc1,5,1,2,-11[16.7 µM],nt
NCCCn1c(C(=O)c2cc(Cl)c(N)c(Cl)c2)c2ccc(C(F)(F)F)cc2[n+]1[O-],-3,nt,-5,25,nt
CN1C(=O)c2cc(NC(=O)C3CC3)ccc2OC[C@H]2O[C@H](CC(=O)NCc3cccc(F)c3)CC[C@@H]21,3,nt,1,19[16.7 µM],nt
CC(C)NC(=O)C1(C)CCN1Cc1ccc(-c2ccccc2)cc1 (stereo not given),3,0,nt,57*,2
O=C(CCCc1nc(-c2ccc(Cl)cc2)no1)Nc1cccnc1,nt,nt,-1,61*,-2
CCCC(=O)Nc1ccc2c(c1)OC[C@H](C)N(C(=O)CN(C)C)C[C@@H](C)[C@H](OC)CN(C)C2=O,nt,-10,5,58*[16.7 µM],nt
C=CC[n+]1c(-c2ccc(OCC)cc2)csc1NNC(=O)Nc1ccccc1,-34,nt,-8,61*,-2
CC(C)CNC(=O)c1ccccc1SCC(=O)NC12CC3CC(CC(C3)C1)C2,-10,nt,nt,64*,0
Cc1ccc(-n2c(=O)cc(N3CC(C)OC(C)C3)[nH]c2=O)cc1 (stereo not given),nt,44*,6,3,nt
CN(C)C(=O)C[C@H]1C[C@@H]2c3cc(NS(=O)(=O)c4ccc(F)cc4)ccc3O[C@@H]2[C@@H](CO)O1,5,nt,-4,90*[16.7 µM],nt
CCCc1cnc(Nc2nc(C(N)Cc3ccc(OC)cc3)cs2)nc1 (stereo not given),nt,10,-6,-48,1
O=C(NC1CCCc2ccccc21)c1ccccc1Cl (stereo not given),-3,-1,nt,10,-2
COc1ccc(S(=O)(=O)N[C@H]2C=C[C@H](CC(=O)N3CCN(c4ccccc4)CC3)O[C@@H]2CO)cc1,-15,0,-1,59*[16.7 µM],nt
O=C(Nc1cccc(C(=O)O)c1)Nc1ccc2c(c1)OCO2,10,-7,nt,83*,-1
CCCn1c(=O)c2ccccc2n2c(SCC(=O)c3ccccc3)nnc12,0,-2,-10,nt,-1
